Laboratory results from PubChem BioAssay AID624330 (Southern Research Specialized Biocontainment Screening …, 2012).
In all, about 340,000 compounds went through this assay and about 2,100 (0.62%) were called active.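 The calls were made as follows: active = first-screen hits whose inhibition reached a set limit at any dose in the follow-up dose series; inconclusive = inhibition above the set first-screen limit but never retested; inactive = the rest.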 Only a sample is shown. Results with a measured potency or affinity are listed apart.

These compounds were tested against Rac GTPase-activating protein 1 (Homo sapiens) (UniProt Q9H0H5) (assay: blockers of MgcRacGAP-driven Rac1 GTP hydrolysis – biochemical, ADP Hunter fluorescence, primary and confirmatory, confirmation (AID 624330;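 also: fluorescence reports GDP produced by GAP-driven GTP hydrolysis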)). Conditions: MgcRacGAP-stimulated Rac1 GTP hydrolysis, at 30 µM, hits give high values, GST-tagged Rac1 F28L mutant substrate.
Rac GTPase-activating protein 1 (Homo sapiens), sequence (Q9H0H5 whole entry, looked up): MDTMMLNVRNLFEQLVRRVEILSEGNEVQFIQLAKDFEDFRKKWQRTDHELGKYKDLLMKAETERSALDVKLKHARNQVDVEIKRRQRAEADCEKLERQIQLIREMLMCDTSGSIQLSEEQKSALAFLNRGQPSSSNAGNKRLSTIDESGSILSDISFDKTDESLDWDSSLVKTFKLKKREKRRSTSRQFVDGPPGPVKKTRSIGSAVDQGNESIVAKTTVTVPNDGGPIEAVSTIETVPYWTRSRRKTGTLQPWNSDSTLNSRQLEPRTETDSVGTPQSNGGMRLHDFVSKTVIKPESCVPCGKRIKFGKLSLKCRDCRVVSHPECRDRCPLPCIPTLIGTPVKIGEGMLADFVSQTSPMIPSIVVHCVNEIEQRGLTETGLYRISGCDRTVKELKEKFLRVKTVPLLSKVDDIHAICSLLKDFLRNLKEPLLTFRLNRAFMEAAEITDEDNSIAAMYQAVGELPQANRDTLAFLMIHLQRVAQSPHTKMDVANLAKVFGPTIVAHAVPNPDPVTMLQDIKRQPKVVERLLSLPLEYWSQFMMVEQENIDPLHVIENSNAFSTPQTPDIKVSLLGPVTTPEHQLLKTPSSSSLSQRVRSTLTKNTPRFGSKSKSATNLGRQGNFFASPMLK

inhibition, inactive:
CCn1c(C)nc2c(C)[n+](CC(=O)c3ccc(Br)cc3)ccc21 8.56%
CSc1nnc2ccc(-c3ccccn3)nn12 -3.72%
COc1ccc(NC2CCCN(C(=O)c3cccc(C)n3)C2)cc1OC (stereo not given) 26.1%
COc1cccc(/C=N/Nc2ncnc3c2ncn3Cc2ccccc2)c1O 7.53%
Oc1cccc(/C=N/Nc2ncnc3c2ncn3Cc2ccccc2)c1 15.2%
COc1cccc(C2C(C(=O)c3cccs3)=C(O)C(=O)N2CCN2CCOCC2)c1OC (stereo not given) 10.9%
O=c1ccn([C@@H]2O[C@H](CNCC3=Cc4cc(O)ccc4OC3)[C@@H](O)[C@H]2O)c(=O)[nH]1 20%
Cc1cn([C@H]2C[C@H](O)[C@@H](CNCc3ccccc3)O2)c(=O)[nH]c1=O 7%
COC(=O)c1ccc(CNC(=O)C2CCC(=O)N(CCc3ccccc3)C2)cc1 (stereo not given) 6.06%
Cn1c(=O)c([N+](=O)[O-])c(NCc2ccccc2Cl)c2ccccc21 8.45%
O=c1/c(=C/c2ccc([N+](=O)[O-])cc2)sc2n1CCCN=2 9.61%
O=c1/c(=C\c2ccc3c(c2)OCO3)sc2n1CCCN=2 8.3%
CN(C)c1ccc(/C=c2\sc3n(c2=O)CCCN=3)cc1 9.18%
O=c1/c(=C\c2ccc(F)cc2)sc2n1CCCN=2 -5.16%
COc1ccc(CCNS(=O)(=O)c2cn(C)c(=O)n(C)c2=O)cc1OC -1.5%
CCc1ccccc1NC(=O)NCc1ccccn1 7.56%
Cc1ccc(C)c2c1cc(C)c1nnc(SCC(=O)Nc3nc4c(s3)CCCC4)n12 6.82%
CN(C)c1ccc(/C=C2\CCCc3c2nc2ccccc2c3C(=O)O)cc1 28.8%
CCOC(=O)CC1=NN(c2ccccc2)C(=O)/C1=C\c1ccc(N(C)C)cc1 12%
CN(C)c1ccc(/C=C2\CCCCC2=O)cc1 22%
CC1=NN(c2cccc(F)c2)C(=O)/C1=C/c1ccc(N(C)C)cc1 4.18%
CC(=O)N1/C(=C/c2ccc(N(C)C)cc2)C(=O)c2ccccc21 10.6%
CN(C)c1ccc(/C=C2\SC(=O)N(CC(O)Cn3c4ccccc4c4ccccc43)C2=O)cc1 (stereo not given) 9.97%
CN(C)c1ccc(/C=C/c2nc3ccccc3c(=O)n2-c2ccc(C(=O)O)cc2)cc1 21.8%
CCOC(=O)C1=NN(c2ccccc2)C(=O)/C1=C\c1ccc(N(C)C)cc1 14.6%
Cc1ccc(/C=C/C(=O)OCC(=O)NCCN2C(=O)CSC2=O)o1 5.03%
Cc1nc(CNC(=O)C2CCC(=O)N(CCc3ccc(Cl)cc3)C2)sc1C (stereo not given) 10.8%
COc1cc(/C=N/Nc2nc(Nc3ccccc3)nc(N3CCOCC3)n2)ccc1OC(=O)c1ccco1 8.66%
CN(C)c1ccc(-c2n(C)c3ccccc3[n+]2C)cc1 3.74%
CN(c1ccc(Cl)cc1)c1cc(=O)n(C)c2ccccc12 -1.02%
O=C(Nc1ccc([N+](=O)[O-])cc1)c1cccc([N+](=O)[O-])c1 16.6%
Cc1ccc(NC(=O)c2cccc(Oc3ccc([N+](=O)[O-])cc3)c2)c(C(=O)O)c1 7.38%
Cc1cc(NC(=O)CN2C(=O)NC(C)(CC(C)C)C2=O)no1 (stereo not given) 3.59%
COc1ccc(C(=O)O)cc1NC(=S)NC(=O)/C=C/c1ccc(C(C)C)cc1 14.7%
COC(=O)c1cc(=O)n(Cc2cccs2)c(=NCc2cccs2)s1 3.47%
CCOC(CN=c1nc(N(C)C)ss1)OCC 30.1%
Cc1cc(C2(O)C(=O)Nc3ccccc32)ccc1F (stereo not given) -6.52%
COc1cccc(-c2cc(C(F)(F)F)n3nc(C(=O)Nc4c(C)n(C)n(-c5ccccc5)c4=O)cc3n2)c1 7.24%
O=C(Nc1ccccc1Cl)Nc1ccccc1Cl 10.3%
O=C(Nc1ccccc1Cl)c1ccc(C(=O)Nc2ccccc2Cl)cc1 3.72%
Cc1n[nH]c(C)c1N1C(=O)c2cccc3cc(Br)cc(c23)C1=O 15.9%
O=C(N/N=C/c1ccccc1)c1ccc(-c2ccccc2)cc1 5.75%
O=C(N/N=C/c1ccc(F)cc1)c1ccccc1 5.65%
O=C(NCc1ccccc1)C1Cc2ccccc2CN1C(=O)c1ccco1 (stereo not given) 6.98%
COc1cc(/C=N/O)cc(Br)c1OCc1ccc(Cl)cc1 0.88%
CCCCN(C(=O)Cn1nnc2ccccc21)C(C(=O)NCCOC)c1cccs1 (stereo not given) 9.34%
O=[N+]([O-])c1ccc(O)c2cccnc12 5.34%
O=C(O)c1ccccc1Nc1ccc([N+](=O)[O-])c2nonc12 5.2%
CS(=O)(=O)c1ccc(C(=O)Nc2ccc(S(=O)(=O)N3CCCCC3)cc2)cc1 3.97%
Nc1nc2ccc([N+](=O)[O-])cc2[nH]1 0.04%
O=c1[nH]c2cc([N+](=O)[O-])ccc2c2ccccc12 2.35%
O=C1N(C2CCCC2)C[C@@H]2C[C@@H](c3cn[nH]c3-c3ccc(Cl)cc3)N3CCC[C@@]123 7.84%
COc1ccc(CN2C3CCC2CC(NC(=O)c2cc(OC)c(OC)c(OC)c2)C3)cc1 (stereo not given) 9.16%
Cc1ccc(S(=O)(=O)N(C)CC(=O)Nc2ncccc2C)cc1 -0.45%
CCCNC(=S)N1CC2(C)CN(C(=O)C(=O)OC)CC(C)(C1)C2=O 2.02%
CC(=O)N(c1ccccc1)c1nnc(-c2cnc(C)cn2)s1 -6.48%
Cc1c(O)ccc2c3c(c(=O)oc12)CCC(C)C3 (stereo not given) 29.3%
CC(=O)Oc1ccc2c3c(c(=O)oc2c1C)CCCC3 4.5%
CCOC(=O)CSc1nc2c(sc(=S)n2-c2ccccc2OC)c(=O)n1-c1ccccc1OC 3.56%
COc1ccc(CCN(C)CC(O)COc2ccc(C(C)=O)cc2OC)cc1OC (stereo not given) 16.6%
COc1cc(C(C)=O)ccc1OCC(O)CNCC(O)c1ccccc1 (stereo not given) 20.6%
CC(=O)Nc1ccc(CN2CCCC(CCC(=O)NCc3ccccc3F)C2)cc1 (stereo not given) 3.48%
CCN1CCN(CCNC(=O)C2CCCN(Cc3nc(-c4cccc(Cl)c4)oc3C)C2)CC1 (stereo not given) 5.46%
O=C(c1cccs1)N1CCN(Cc2cccnc2)CC1 30.4%
O=C(c1cccc(C(=O)N2CCN(Cc3ccccc3)CC2)c1)N1CCN(Cc2ccccc2)CC1 9.35%
O=C(c1cccs1)N1CCN(Cc2ccccc2)CC1 7.61%
O=C(c1cccc(Cl)c1)N1CCN(Cc2ccc3c(c2)OCO3)CC1 7.04%
CCSc1nnc(-c2cccc(S(=O)(=O)N(C)C)c2)n1-c1cc(OC)ccc1OC 1.21%
Cc1ccc(OCCCC(=O)N(C)CC(=O)Nc2ccccc2Cl)cc1 2.87%
CC(C)[C@H](NC(=O)c1ccco1)C(=O)Nc1ccc(N2CCCCCC2)cc1 9.75%
O=C(c1ccccc1)c1c[nH]c(C(=O)NCc2cccnc2)c1 -1.95%
COc1ccc2c(c1)CCc1c(C(=O)N(C)c3ccccc3)noc1-2 7.96%
Cc1sccc1/C=N/NC(=O)c1ccco1 3.82%
Cc1ccsc1/C=C(\C#N)C(=O)NCc1ccco1 2.06%
CC(=O)Oc1ccc(C(=O)Cc2ccc3ccccc3n2)c(O)c1C -0.13%
Cc1c(O)ccc(/C(Cc2ccc3ccccc3n2)=N\N)c1O 14.8%
O=C(NCC1CCCO1)c1cnn2c(C(F)F)cc(C3CC3)nc12 (stereo not given) -0.05%
CCC(CO)Oc1cc(NCc2cccc(F)c2)c2ncn(C(C)C)c2c1 (stereo not given) 6.74%
COc1cc(/C=C/C(=O)OCC(=O)N2CCCCCC2)ccc1OCC#N 3.21%
Nc1ccccc1N1CCN(C(=O)c2ccccc2)CC1 12.8%
COc1ccc(OCc2cc(C(=O)NC(C)c3nc(C)cs3)no2)c(Cl)c1 (stereo not given) 7.35%
Oc1c(Br)cc(C2N=C(c3ccccc3)NO2)cc1Br (stereo not given) -1.87%
Brc1ccc(-c2ccccc2)cc1 1.25%
C/C(=N\NC(=O)CNC(=O)c1ccccc1F)c1ccco1 2.16%
CCCOC(=O)c1ccc(NC(=O)CN(C)Cc2cccs2)cc1 10.3%
COc1ccc(NC(=O)COC(=O)CNC(=O)c2cccs2)cc1Cl 2.23%
O=C(COC(=O)CNC(=O)c1cccs1)Nc1ccccc1C(F)(F)F 8.33%
CCN(CC)c1ccc(NC(=O)COC(=O)c2cccs2)cc1 21.8%
Cc1ccc(NC(=O)COC(=O)CCC(=O)c2cccs2)cc1 6.66%
CN(CC(=O)Nc1cc(Cl)cc(Cl)c1)Cc1cccs1 3.5%
CC(=O)c1ccc(NC(=O)COC(=O)Cc2ccsc2)cc1 8.16%
CCOc1ccc(NC(=O)COC(=O)Cc2ccsc2)cc1 2.81%
CCCCC[C@H]1CN(Cc2ccccc2)C(=O)[C@@H]1CC(=O)NCc1ccccc1 8.29%
Cc1cccc(OCC(=O)Nc2nnc(S(=O)(=O)N3CCCCCC3)s2)c1 9.88%
Cc1[nH]c(C)c(S(=O)(=O)NCc2ccco2)c1C(=O)N1CCCCC1 16.2%
